Screen size: about 5,500 compounds; about 2,000 (36%) were called active. Another 18% or so got no clear call; they are omitted. Cut-off read from the data, not from the text of the source: active = normalized growth mostly below about 0.91 (no sharp cut-off); inconclusive = no clear call, values can overlap the other calls; inactive = mostly above about 0.92. The list shows a part of the results.
Experiment: chemical genetic growth profiling, strain panel (AID 1159580);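 note: tested at 20 µM; growth read once vehicle control cultures reached saturation at 30 °C; 1 = growth at the plate median or of vehicle wells; lower values mean less growth of the strain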
Settings: growth OD

Measured: normalized growth

COc1ccc(-c2coc3c(O)c(OC)ccc3c2=O)cc1
inactive: S. cerevisiae deletion strains, locus YKL085W, strain MDH1 (second series), hits give low values 0.935 | S. cerevisiae deletion strains, locus YKL085W, strain MDH1, hits give low values 0.935 | S. cerevisiae deletion strains, locus YKL190W, strain CNB1, hits give low values 0.932 | S. cerevisiae deletion strains, locus YKR026C, strain gcn3, hits give low values 0.967 | S. cerevisiae deletion strains, locus YKR091W, strain srl3, hits give low values 0.961 | S. cerevisiae deletion strains, locus YLL001W, strain dnm1, hits give low values 0.914 | S. cerevisiae deletion strains, locus YLL026W, hits give low values 0.966 | S. cerevisiae deletion strains, locus YLL041C, strain sdh2, hits give low values 0.956 | S. cerevisiae deletion strains, locus YLR027C, strain aat2, hits give low values 0.964 | S. cerevisiae deletion strains, locus YLR058C, strain SHM2, hits give low values 0.9 | S. cerevisiae deletion strains, locus YLR102C, strain apc9, hits give low values 0.941 | S. cerevisiae deletion strains, locus YLR113W, strain HOG1, hits give low values 0.994 | S. cerevisiae deletion strains, locus YLR221C, strain rsa3, hits give low values 0.957 | S. cerevisiae deletion strains, locus YLR258W, strain gsy2, hits give low values 0.925 | S. cerevisiae deletion strains, locus YLR342W, strain FKS1 (second series), hits give low values 0.843 | S. cerevisiae deletion strains, locus YLR342W, strain FKS1, hits give low values 0.963 | S. cerevisiae deletion strains, locus YLR357W, strain rsc2, hits give low values 0.899 | S. cerevisiae deletion strains, locus YLR370C, strain arc18, hits give low values 0.974 | S. cerevisiae deletion strains, locus YLR371W, strain rom2, hits give low values 0.922 | S. cerevisiae deletion strains, locus YLR384C, strain iki3, hits give low values 0.989 | S. cerevisiae deletion strains, locus YML016C, strain PPZ1, hits give low values 0.925 | S. cerevisiae deletion strains, locus YML124C, strain tub3, hits give low values 0.937 | S. cerevisiae deletion strains, locus YMR058W, strain fet3, hits give low values 0.952 | S. cerevisiae deletion strains, locus YMR125W, strain sto1, hits give low values 0.964 | S. cerevisiae deletion strains, locus YMR129W, hits give low values 0.969 | S. cerevisiae deletion strains, locus YMR231W, strain pep5, hits give low values 0.987 | S. cerevisiae deletion strains, locus YNL067W, strain RPL9B, hits give low values 0.959 | S. cerevisiae deletion strains, locus YNL128W, strain TEP1, hits give low values 0.889 | S. cerevisiae deletion strains, locus YNL183C, strain NPR1, hits give low values 0.952 | S. cerevisiae deletion strains, locus YNL209W, strain ssb2, hits give low values 0.948 | S. cerevisiae deletion strains, locus YNL233W, strain BNI4, hits give low values 0.879 | S. cerevisiae deletion strains, locus YNL248C, strain rpa49, hits give low values 0.965 | S. cerevisiae deletion strains, locus YNL250W, strain rad50, hits give low values 0.928 | S. cerevisiae deletion strains, locus YNL271C, strain bni1, hits give low values 0.941 | S. cerevisiae deletion strains, locus YNL322C, strain KRE1, hits give low values 0.939 | S. cerevisiae deletion strains, locus YNR049C, strain mso1, hits give low values 0.995 | S. cerevisiae deletion strains, locus YNR052C, strain pop2, hits give low values 0.925 | S. cerevisiae deletion strains, locus YOL012C, strain htz1 0.727 | S. cerevisiae deletion strains, locus YOR001W, strain rrp6, hits give low values 0.974 | S. cerevisiae deletion strains, locus YOR061W, strain CKA2, hits give low values 0.912 | S. cerevisiae deletion strains, locus YOR069W, strain VPS5, hits give low values 0.941 | S. cerevisiae deletion strains, locus YOR070C, strain gyp1, hits give low values 0.994 | S. cerevisiae deletion strains, locus YOR080W, strain dia2, hits give low values 0.992 | S. cerevisiae deletion strains, locus YOR083W, strain WHI5, hits give low values 0.902 | S. cerevisiae deletion strains, locus YOR106W, strain vam3, hits give low values 0.882 | S. cerevisiae deletion strains, locus YOR136W, strain idh2, hits give low values 0.927 | S. cerevisiae deletion strains, locus YOR231W, strain MKK1, hits give low values 1.02 | S. cerevisiae deletion strains, locus YOR265W, strain rbl2, hits give low values 0.984 | S. cerevisiae deletion strains, locus YOR270C, strain vph1, hits give low values 0.888 | S. cerevisiae deletion strains, locus YOR316C, strain cot1, hits give low values 0.943 | S. cerevisiae deletion strains, locus YPL106C, strain sse1, hits give low values 0.903 | S. cerevisiae deletion strains, locus YPL240C, strain hsp82, hits give low values 0.946 | S. cerevisiae deletion strains, locus YPL256C, strain CLN2, hits give low values 0.989 | S. cerevisiae deletion strains, locus YPR141C, strain kar3, hits give low values 0.932 | S. cerevisiae deletion strains, locus YPR167C, strain met16, hits give low values 0.926
active: S. cerevisiae deletion strains, locus YKL009W, strain mrt4, hits give low values 0.865 | S. cerevisiae deletion strains, locus YKL068W, hits give low values 0.94 | S. cerevisiae deletion strains, locus YKL160W, strain elf1, hits give low values 0.869 | S. cerevisiae deletion strains, locus YKR001C, strain vps1, hits give low values 0.82 | S. cerevisiae deletion strains, locus YLR039C, strain RIC1, hits give low values 0.491 | S. cerevisiae deletion strains, locus YLR262C, strain YPT6 (second series), hits give low values 0.736 | S. cerevisiae deletion strains, locus YLR268W, strain sec22, hits give low values 0.766 | S. cerevisiae deletion strains, locus YLR320W, strain mms22, hits give low values 0.827 | S. cerevisiae deletion strains, locus YLR330W, strain CHS5, hits give low values 0.838 | S. cerevisiae deletion strains, locus YLR418C, strain cdc73, hits give low values 0.722 | S. cerevisiae deletion strains, locus YML032C, strain rad52, hits give low values 0.862 | S. cerevisiae deletion strains, locus YML120C, strain ndi1, hits give low values 0.893 | S. cerevisiae deletion strains, locus YMR078C, strain ctf18, hits give low values 0.864 | S. cerevisiae deletion strains, locus YMR205C, strain PFK2, hits give low values 0.824 | S. cerevisiae deletion strains, locus YMR223W, strain ubp8, hits give low values 0.881 | S. cerevisiae deletion strains, locus YMR307W, strain GAS1, hits give low values 0.58 | S. cerevisiae deletion strains, locus YNL071W, strain lat1, hits give low values 0.571 | S. cerevisiae deletion strains, locus YNL298W, strain CLA4, hits give low values 0.904 | S. cerevisiae deletion strains, locus YNL307C, strain MCK1, hits give low values 0.595 | S. cerevisiae deletion strains, locus YNL322C, strain KRE1 (second series), hits give low values 0.839 | S. cerevisiae deletion strains, locus YOL147C, strain pex11, hits give low values 0.836 | S. cerevisiae deletion strains, locus YOR144C, strain elg1, hits give low values 0.894 | S. cerevisiae deletion strains, locus YOR184W, strain ser1, hits give low values 0.708 | S. cerevisiae deletion strains, locus YOR290C, strain snf2, hits give low values 0.807 | S. cerevisiae deletion strains, locus YPL051W, strain arl3, hits give low values 0.87 | S. cerevisiae deletion strains, locus YPL078C, strain atp4, hits give low values 0.836 | S. cerevisiae deletion strains, locus YPR119W, strain clb2, hits give low values 0.928 | S. cerevisiae deletion strains, locus YPR163C, strain tif3, hits give low values 0.694 | S. cerevisiae deletion strains, strain wtn01, hits give low values 0.846 | S. cerevisiae strains, strain wild type, hits give low values 0.83

Reference: PubChem BioAssay AID1159580 (chemical genetic matrix, 2015)
